The results in this text go back to the supplement of paper PMC8726507.

For the first experiment, the system named is Plasmodium falciparum NF54-HGL (transmission to Anopheles stephensi). The experiment can be described thus: percentage of barcode signal found in uninfected mosquitoes (transmission-blocking activity); higher = stronger blocking of transmission to mosquito, active = 80 or more. As to conditions: 10 µM; gametocyte preincubation time 24 h; readout time post-feed 8 days. As to the method: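 The mixture was fed to Anopheles stephensi in 96-well plates as blood meals tagged with DNA-barcoded Asaia bacteria. Eight days later, mosquitoes were classed infected or uninfected by luminescence (mean + 5 SD of unfed controls). Barcodes were quantified by Luminex MagPlex-TAG in the pooled uninfected and infected Asaia cultures, background-corrected, and the score is % of barcode signal in uninfected mosquitoes = 100*Iu/(Iu+Ii).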
Consider `CC[C@H](CO)NCCN[C@H](CC)CO`, for which the “percentage of barcode signal found in uninfected mosquitoes” value (shortened to “percentage of barcode signal found”) was 24.2% (inactive).

As to `Nc1nc(N)c2c3c(sc2n1)CN(Cc1ccccc1)CC3`, the “percentage of barcode signal found” value was 11.7% (inactive).

Take `c1ccc(-c2[nH]c3ccccc3c2C(c2ccccn2)N2CCCC2)cc1` (stereo not drawn): the “percentage of barcode signal found” value is 82.6% (active).

Regarding `O=C(NCc1nnc2n1CCCCC2)c1ccc(-c2ccc(F)cc2)o1`, the “percentage of barcode signal found” value was -11% (inactive).

For `O=C(c1cc2ccccc2o1)N1CCN(Cc2ccc3c(c2)OCO3)CC1`, the “percentage of barcode signal found” value is 0.553% (inactive).

As for `CCn1cnc2c(Nc3cc(F)cc(F)c3)nc(C#N)nc21`, the “percentage of barcode signal found” value was 33.6% (inactive).

For `CNc1snc(C)c1C(=O)NCCOc1ccc(OC)cc1`, the “percentage of barcode signal found” value is 25.3% (inactive).

In the case of `O[C@@H](c1cc(C(F)(F)F)nc2c(C(F)(F)F)cccc12)[C@H]1CCCCN1`, the “percentage of barcode signal found” value was 43.2% (inactive).

As to `CN1CCCC1CCO[C@](C)(c1ccccc1)c1ccc(Cl)cc1` (stereo partly drawn), the “percentage of barcode signal found” value is 87.8% (active).

As to `O=C(NC1CC1)c1ccc(CSCc2ccccc2Cl)o1`, the “percentage of barcode signal found” value was 36.9% (inactive).

In the case of `Nc1ncnc2c1ncn2C[C@@H](O)[C@@H](O)C(=O)O`, the “percentage of barcode signal found” value was 39.9% (inactive).

Consider `COc1ccc(-c2cc(NC(=O)c3ccc(F)cc3Cl)ccc2OC)cc1`, for which the “percentage of barcode signal found” value is -1.77% (inactive).

As to `CS(=O)(=O)Cc1nc2ccccc2oc1=O`, the “percentage of barcode signal found” value is 80.3% (active).

With `COc1nc2ccc(Br)cc2cc1[C@@H](c1ccccc1)[C@@](O)(CCN(C)C)c1cccc2ccccc12`, the “percentage of barcode signal found” value is -3.2% (inactive).

With `Nc1ncnc2c1ncn2[C@@H]1O[C@H](COS(=O)(=O)NC(=O)c2ccccc2O)[C@@H](O)[C@H]1O`, the “percentage of barcode signal found” value is -0.124% (inactive).

On to `N=C(N)Nc1ccc(-c2ccc(-c3ccc(N=C(N)N)c(Cl)c3)o2)cc1Cl`, for which the “percentage of barcode signal found” value was 101% (active).

Turning to `Cc1nn2c(=O)c3c([nH]c2c1-c1ccc(Cl)cc1)CCCC3`, the “percentage of barcode signal found” value was 40.4% (inactive).

On to `COc1ccc(C2(C(=O)Nc3ccc(Br)cc3)CCCC2)cc1`, for which the “percentage of barcode signal found” value is 15.2% (inactive).

For `Cc1ccc(Oc2ccc(NC(=O)CNc3ccccc3N3CCCC3=O)cc2)cc1`, the “percentage of barcode signal found” value is 53.3% (inactive).

As to `O=C(NCc1ccco1)N1CCN(Cc2ccc(Cl)s2)CC1`, the “percentage of barcode signal found” value is 0.794% (inactive).

In the case of `CNc1nnc(Sc2cnn(-c3ccccc3)c(=O)c2Cl)s1`, the “percentage of barcode signal found” value was 76.3% (inactive).

The experiment is the same for the next values; noted with them: 20 µM; gametocyte preincubation time 24 h; readout time post-feed 8 days.
In the case of `CC(C)(C)CN1C(=O)C(c2ccccc2)(c2ccccc2)N=C1N`, the “percentage of barcode signal found” value was 13.8% (inactive).

In the case of `FC(F)(F)c1cccc(-c2nc3c(NCc4ccncc4)nccc3[nH]2)c1`, the “percentage of barcode signal found” value was 2.48% (inactive).

As to `Nc1nccc2ccc(Oc3ccncc3)cc12`, the “percentage of barcode signal found” value was 37.6% (inactive).

As for `COc1ccc(-c2nnc3ccc(-c4cccc(C(C)C)c4)cn23)cc1OC`, the “percentage of barcode signal found” value was 47.3% (inactive).

Regarding `Cc1cc(Cl)ccc1NC(=O)CCc1ccc(S(=O)(=O)NCC(C)C)cc1`, the “percentage of barcode signal found” value is 0.0223% (inactive).

Consider `CCc1ccc([C@@H]2C[C@H](C(F)(F)F)n3ncc(C(=O)NCc4ccc(OC)cc4)c3N2)cc1`, for which the “percentage of barcode signal found” value is 8.67% (inactive).

Regarding `O=C(NCCc1ccccc1)c1cc(-c2cccnc2)cnc1NCC1CC1`, the “percentage of barcode signal found” value is 2.28% (inactive).

For `COc1ccc(Cn2cnc3c(-c4ccco4)nc(Cl)nc32)cc1`, the “percentage of barcode signal found” value was 21.6% (inactive).

Consider `CN1CCN(S(=O)(=O)c2ccc(-c3ccc4c(Nc5ncc(Cl)cn5)ccnc4c3)cc2)CC1`, for which the “percentage of barcode signal found” value is 50.8% (inactive).

On to `Cc1cc(NC(=O)c2ccc(Oc3ccc(Cl)cc3O)o2)no1`, for which the “percentage of barcode signal found” value is 33% (inactive).

For the compound `CCc1nc2ccc(Cl)cn2c1C(=O)NCc1ccc(N2CCC(c3ccc(OC(F)(F)F)cc3)CC2)cc1`, the “percentage of barcode signal found” value was 32% (inactive).

Take `COc1cccc(-n2nnnc2S(C)(=O)=O)c1`: the “percentage of barcode signal found” value is 70.1% (inactive).

For `Nc1ccc2ncnc(Nc3ccc(OCc4cccc(F)c4)c(Cl)c3)c2c1`, the “percentage of barcode signal found” value is 17.8% (inactive).

As for `c1ccc(Oc2ccc(-c3cc(N4CCNCC4)[nH]n3)cc2)cc1`, the “percentage of barcode signal found” value was 27.2% (inactive).

As for `OC[C@H]1O[C@@H](n2c3ccc(Cl)cc3c3c(-c4cc5ccccc5o4)ncnc32)C(O)[C@H]1O` (stereo partly drawn), the “percentage of barcode signal found” value was 8.88% (inactive).

`CCN(CC)CCCN1CCN(C(=O)c2cccc(-c3noc(C(F)(F)F)n3)c2)CC1`: the “percentage of barcode signal found” value is 64.3% (inactive).

Regarding `Cc1ccc2[nH]c(C3CCCNC3)c(-c3ccncc3)c2c1` (stereo not drawn), the “percentage of barcode signal found” value is 79.4% (inactive).
